Measured values as given in PubChem BioAssay (NCATS).
Several values for one entry are separate records, joined by “and”; a condition that tells them apart may be missing. Equal entries are not always repeated. Results filed as inconclusive are left out. A call without a number means that no potency is given here. The source holds several records for some structures; these can differ, active in one and inactive in another. Activity calls are given as the source filed them. Calls follow the shape of the dose curve; as a rule, active = well fitted curve in the direction sought with a large enough effect; inconclusive = small, poorly fitted or top-dose-only effect, or another doubt; inactive = no such curve, though single readings can be large; an effect the other way counts as inactive or inconclusive. Numbered stars: 1 amine (or outer) side, 2 acyl side, 3 side chain; on linkers, the order of the positions; unused ones are H or OH. Bridge positions count the residues as written; N and C are the ends. Square brackets hold non-standard residues; d marks the D form. Peptide text beside a SMILES is read from it. I, II: the chains in the order shown. Actinocin(9to1) = Cc1c2oc3c(C)ccc(C(=O)[*:1])c3nc-2c(C(=O)[*:2])c(N)c1=O; NMeV = CN[C@H](C(=O)O)C(C)C; Sar = CNCC(=O)O

Tests used:
[1] = molecular target: Glutathione peroxidase 1 (Homo sapiens) (UniProt P07203); assay: Primary qHTS Assay for Inhibitors of Recombinant Selenoprotein Glutathione Peroxidase 1 (GPX1) (AID 1845191); also: nearly all actives have a fitted effect of over 65% in size; also: potency is read from the fitted curve at half-maximal effect
Summary of the method: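 GR-coupled assay: compounds preincubated 30 min at room temperature with GPX1, then reaction started with CHP; final 10 nM GPX1, 1 mM GSH, 0.5 mM CHP, 0.5 mM NADPH, 100 nM GR, 0.01% BSA, pH 7.5 Tris buffer. NADPH fluorescence (340/450 nm) read at 0 and 15 min.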

[2] = molecular target: Phospholipid hydroperoxide glutathione peroxidase GPX4 (Homo sapiens) (UniProt P36969); assay: Primary qHTS Assay for Inhibitors of Recombinant Selenoprotein Glutathione Peroxidase 4 (GPX4) (AID 1845192); also: nearly all actives have a fitted effect of over 65% in size; also: potency is read from the fitted curve at half-maximal effect
Summary of the method: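 GR-coupled assay: recombinant GPX4 preincubated 30 min with compound at room temperature; final 200 nM GPX4, 1 mM GSH, 0.5 mM cumene hydroperoxide, 0.5 mM NADPH, 100 nM GR, 0.01% BSA, pH 7.5 Tris. NADPH fluorescence (340/450 nm) read at 0 and 15 min.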

[3] = molecular target: Metallo-beta-lactamase type 2 (Klebsiella pneumoniae) (UniProt C7C422); assay: qHTS to identify inhibitors of the New Delhi Metallo-beta-lactamase (NDM): assay validation screen against the NCATS LOPAC Collection (AID 1794843);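 also: nitrocefin turnover by NDM-1 measured as 485 nm absorbance at plateau; series mostly up to about 38 µM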
Summary of the method: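 Enzyme 2 nM final, 50 mM HEPES pH 7.0, 1 uM ZnSO4, 0.01% Tween20; cpds in DMSO, preincub w/ enzyme; + nitrocefin (50 uM stock); A485 at plateau; no-enzyme column as blank.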

Metallo-beta-lactamase type 2 (Klebsiella pneumoniae), sequence (C7C422 whole entry, looked up): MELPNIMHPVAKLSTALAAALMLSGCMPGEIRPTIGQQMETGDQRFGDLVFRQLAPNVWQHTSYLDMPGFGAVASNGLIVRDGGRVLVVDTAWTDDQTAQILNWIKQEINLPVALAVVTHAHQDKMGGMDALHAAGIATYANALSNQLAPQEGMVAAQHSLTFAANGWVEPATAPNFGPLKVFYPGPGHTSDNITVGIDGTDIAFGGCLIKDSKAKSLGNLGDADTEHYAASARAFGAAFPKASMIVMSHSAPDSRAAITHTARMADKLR
Glutathione peroxidase 1 (Homo sapiens), sequence (P07203 whole entry, looked up): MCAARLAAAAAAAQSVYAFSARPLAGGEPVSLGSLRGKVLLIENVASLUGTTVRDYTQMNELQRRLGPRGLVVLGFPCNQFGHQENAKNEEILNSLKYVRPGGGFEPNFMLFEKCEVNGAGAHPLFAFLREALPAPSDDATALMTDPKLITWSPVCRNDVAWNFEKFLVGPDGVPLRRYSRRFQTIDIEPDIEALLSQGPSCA
Phospholipid hydroperoxide glutathione peroxidase GPX4 (Homo sapiens), sequence (P36969 whole entry, looked up): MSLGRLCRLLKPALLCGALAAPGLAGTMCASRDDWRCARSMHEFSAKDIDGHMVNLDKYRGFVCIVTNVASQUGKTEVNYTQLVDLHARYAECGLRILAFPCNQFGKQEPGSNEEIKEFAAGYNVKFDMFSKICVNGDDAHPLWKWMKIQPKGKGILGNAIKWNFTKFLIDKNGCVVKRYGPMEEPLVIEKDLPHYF

| SMILES | Potency [1] | Potency [2] | outcome [3] |
| --- | --- | --- | --- |
| C[C@@H](CN(C)C)CN1c2ccccc2Sc2ccccc21 | inactive | inactive | – |
| C#C[C@]1(O)CC[C@H]2[C@@H]3CCC4=CC(=O)CC[C@@H]4[C@H]3CC[C@@]21C | inactive | inactive | – |
| C[n+]1c2cc(N)ccc2cc2ccc(N)cc21 (tested in a mixture with another compound) | inactive | inactive | – |
| CC(=O)OCC(=O)[C@@]12N=C(C)O[C@@H]1C[C@H]1[C@@H]3CCC4=CC(=O)C=C[C@]4(C)[C@H]3[C@@H](O)C[C@@]12C | inactive | inactive | – |
| CCCCOc1ccc(OCCCN2CCOCC2)cc1 | inactive | inactive | – |
| NC(=O)c1cc[n+](CC2=C(C(=O)[O-])N3C(=O)[C@@H](NC(=O)Cc4cccs4)[C@H]3SC2)cc1 | 10.1 µM (active) | – | – |
| CC(=O)c1ccc2c(c1)N(CCCN1CCC(CCO)CC1)c1ccccc1S2 | inactive | inactive | – |
| COc1cc(OC)cc(OC)c1 | inactive | inactive | – |
| CNCC[C@@H](Oc1ccccc1C)c1ccccc1 | inactive | inactive | – |
| CC(C)(CO)[C@@H](O)C(=O)NCCCO | inactive | inactive | – |
| O=c1[nH]c(=O)n([C@H]2C[C@H](O)[C@@H](CO)O2)cc1C(F)(F)F | inactive | inactive | – |
| CCCCCCCCCCCCCCCCCC(=O)OCC(O)CO (stereo unspecified) | inactive | inactive | – |
| C[C@H]1[C@H](NC(=O)/C(=N/OC(C)(C)C(=O)O)c2csc(N)n2)C(=O)N1S(=O)(=O)O (stereo in doubt) | inactive | inactive | – |
| O=C1c2ccccc2C(=O)C1c1ccccc1 | inactive | inactive | – |
| CCC(=O)c1c(O)cc(O)cc1O | inactive | inactive | – |
| C[C@@H]1C(=O)NC2=Nc3cccc(Cl)c3CN21 | – | inactive | inactive |
| CC(=O)Oc1ccc(C(=C2CCCCC2)c2ccc(OC(C)=O)cc2)cc1 | inactive | inactive | – |
| CN(C(=O)CN(CCO)CC(=O)N(C)C(C)(C)Cc1ccccc1)C(C)(C)Cc1ccccc1 | inactive | inactive | – |
| CC(=O)[C@H]1CC[C@H]2[C@@H]3C[C@H](C)C4=CC(=O)CC[C@]4(C)[C@H]3[C@@H](O)C[C@]12C | inactive | inactive | – |
| COc1cc(N)c(Cl)cc1C(=O)NC1CCN(CCCOc2ccc(F)cc2)CC1OC (stereo unspecified) | inactive | inactive | – |
| CCCCCC=CCC=CCCCCCCCC(=O)OCC | inactive | inactive | – |
| CCOc1ccc(NC(=O)CC(C)O)cc1 (stereo unspecified) | inactive | – | – |
| C[C@]12C=CC(=O)C=C1[C@@H](F)C[C@@H]1[C@@H]2[C@@H](O)C[C@@]2(C)[C@H]1CC[C@]2(O)C(=O)CO | inactive | inactive | – |
| CC1(C)O[C@@H]2C[C@H]3[C@@H]4CCC5=CC(=O)CC[C@]5(C)[C@@]4(F)[C@@H](O)C[C@]3(C)[C@]2(C(=O)CCl)O1 | inactive | inactive | – |
| CC(=O)Oc1ccc(C(c2ccc(OC(C)=O)cc2)c2ccccn2)cc1 | inactive | inactive | – |
| COC1=CC(=O)C[C@@H](C)[C@]12Oc1c(Cl)c(OC)cc(OC)c1C2=O | inactive | inactive | – |
| COc1cccc(CCc2ccccc2OCC(CN(C)C)OC(=O)CCC(=O)O)c1 (stereo unspecified) | inactive | inactive | – |

| SMILES | Potency [1] | Potency [2] | outcome [3] |
| --- | --- | --- | --- |
| CC(=O)O[C@H]1C[C@@H]2CC[C@@H]3[C@H](CC[C@@]4(C)[C@H]3C[C@H]([N+]3(C)CCCCC3)[C@@H]4OC(C)=O)[C@@]2(C)C[C@@H]1[N+]1(C)CCCCC1 | – | inactive | inactive |
| CN1CCN(CCCN2c3ccccc3Sc3ccc(S(=O)(=O)N(C)C)cc32)CC1 | inactive | inactive | – |
| CN(C)CCOc1ccccc1Cc1ccccc1 | inactive | inactive | – |
| C[C@@H]1C[C@H]2[C@@H]3CCC4=CC(=O)C=C[C@]4(C)[C@@]3(F)[C@@H](O)C[C@]2(C)[C@H]1C(=O)CO | inactive | inactive | – |
| C/C=C(/C(=C/C)c1ccc(O)cc1)c1ccc(O)cc1 | inactive | inactive | – |
| CCOC(=O)[C@H](CCc1ccccc1)N[C@@H](C)C(=O)N1Cc2ccccc2C[C@H]1C(=O)O | inactive | inactive | – |
| CN1C2CCC1CC(OC(=O)c1c[nH]c3ccccc13)C2 (stereo unspecified) | – | inactive | inactive |
| Oc1cc(O)c2c(c1)O[C@H](c1ccc(O)c(O)c1)[C@H](O)C2 | inactive | inactive | – |
| CCOC(=O)n1ccn(C)c1=S | inactive | inactive | – |
| CCOc1ccc(Cc2nccc3cc(OCC)c(OCC)cc23)cc1OCC | inactive | inactive | – |
| c1ccc(CNCCNCc2ccccc2)cc1 | inactive | inactive | – |
| CC(=O)OCC(=O)[C@@]12OC(C)(C)O[C@@H]1C[C@H]1[C@@H]3C[C@H](F)C4=CC(=O)C=C[C@]4(C)[C@@]3(F)[C@@H](O)C[C@@]12C | inactive | inactive | – |
| CCOC(=O)/C=C(C)/C=C/C=C(C)/C=C/c1c(C)cc(OC)c(C)c1C | inactive | inactive | – |
| CC1(C)O[C@@H]2C[C@H]3[C@@H]4C[C@H](F)C5=CC(=O)CC[C@]5(C)[C@H]4[C@@H](O)C[C@]3(C)[C@]2(C(=O)CO)O1 | inactive | inactive | – |
| N[C@H](Cc1c[nH]c2ccccc12)C(=O)O | inactive | inactive | – |
| Oc1c(I)cc(I)c2cccnc12 | inactive | inactive | – |
| CC(C)COC(=O)OCN1C(=O)CN(CCN2CC(=O)N(COC(=O)OCC(C)C)C(=O)C2)CC1=O | inactive | inactive | – |
| CCCC(=O)Nc1ccc(OCC(O)CNC(C)C)c(C(C)=O)c1 (stereo unspecified) | inactive | inactive | – |
| CCN1CCCC1=O | inactive | inactive | – |
| CCCCOc1ccc(C(=O)CCN2CCCCC2)cc1 | inactive | inactive | – |
| CCCCOc1cc(C(=O)NCCN(CC)CC)c2ccccc2n1 | inactive | inactive | – |
| CCCOC(C(=O)OC1CCN(C)CC1)(c1ccccc1)c1ccccc1 | inactive | inactive | – |
| COc1cc(NS(C)(=O)=O)ccc1Nc1c2ccccc2nc2ccccc12 | inactive and 25.5 µM (active) | inactive and 22.4 µM (active) | – |
| O=C(CCCN1CCC(O)(c2ccc(Br)cc2)CC1)c1ccc(F)cc1 | inactive | inactive | – |
| C=C(CC)C(=O)c1ccc(OCC(=O)O)c(Cl)c1Cl | inactive | inactive | – |
| Cc1cccn2c(=O)c(-c3nnn[nH]3)cnc12 | inactive | inactive | – |
| CCN(CCCCOC(=O)c1ccc(OC)c(OC)c1)C(C)Cc1ccc(OC)cc1 (stereo unspecified) | inactive | inactive | – |

| SMILES | Potency [1] | Potency [2] | outcome [3] |
| --- | --- | --- | --- |
| O=C(O)CCCCC(=O)O | inactive | inactive | – |
| CC(C)(C(=O)c1cccnc1)c1cccnc1 | inactive | inactive | – |
| C[C@]12CCC(=O)C=C1[C@@H]1C[C@@H]1[C@H]1[C@@H]3[C@@H]4C[C@@H]4[C@@]4(CCC(=O)O4)[C@@]3(C)CC[C@@H]12 | inactive | inactive | – |
| CC(=O)CC(c1ccc([N+](=O)[O-])cc1)c1c(O)c2ccccc2oc1=O (stereo unspecified) | inactive | inactive | – |
| C[C@H](CCC(=O)O)[C@H]1CC[C@H]2[C@@H]3C(=O)C[C@@H]4CC(=O)CC[C@]4(C)[C@H]3CC(=O)[C@]12C | inactive | inactive | – |
| CC(C)COC(=O)c1ccc(N)cc1 | inactive | inactive | – |
| CCN(CC)C(=O)N1CCN(C)CC1 | inactive | inactive | – |
| Cc1c2oc3c(C)ccc(C(=O)N[C@@H]4C(=O)N[C@H](C(C)C)C(=O)N5CCC[C@H]5C(=O)N(C)CC(=O)N(C)[C@@H](C(C)C)C(=O)O[C@@H]4C)c3nc-2c(C(=O)N[C@@H]2C(=O)N[C@H](C(C)C)C(=O)N3CCC[C@H]3C(=O)N(C)CC(=O)N(C)[C@@H](C(C)C)C(=O)O[C@@H]2C)c(N)c1=O (I: T[dV]P[Sar][NMeV] / II: T[dV]P[Sar][NMeV]; ester I:1-I:C, II:1-II:C; linker I:N-II:N via Actinocin(9to1)) | inactive | inactive | – |
| CC(=O)OCC(=O)[C@@]1(OC(C)=O)[C@@H](C)C[C@H]2[C@@H]3C[C@H](F)C4=CC(=O)C=C[C@]4(C)[C@@]3(F)[C@@H](O)C[C@@]21C | inactive | inactive | – |
| CC1(C)OC[C@@H](COC(=O)CCc2ccc(OC[C@@H](O)CNCCNC(=O)N3CCOCC3)cc2)O1 | inactive | inactive | – |
| NC(CO)(CO)CO | inactive | inactive | – |
| C=C1C[C@H]2[C@@H]3C=C(C)C4=CC(=O)CC[C@]4(C)[C@H]3CC[C@]2(C)[C@@]1(OC(C)=O)C(C)=O | inactive | inactive | – |
| CC/C(=C(/CC)c1ccc(O)cc1)c1ccc(O)cc1 | inactive | inactive | – |
| O=C(O)CNC(=O)c1ccccc1 | inactive | inactive | – |
| CC(C)N=C(N)/N=C(\N)Nc1ccc(Cl)cc1 | inactive | inactive | – |
| COc1cc2c(cc1OC)[C@@H]1CC(=O)[C@@H](CC(C)C)CN1CC2 | inactive | inactive | – |
| COc1c(C)c2c(c(O)c1C/C=C(\C)CCC(=O)O)C(=O)OC2 | inactive | inactive | – |
| Cc1c(N(C)CS(=O)(=O)O)c(=O)n(-c2ccccc2)n1C | 3.21 µM (active) | 2 µM (active) | – |
| N[C@@H](CCC(=O)N[C@@H](CS)C(=O)NCC(=O)O)C(=O)O | inactive | inactive | – |
| CN(C)CC/C=C1\c2ccccc2Sc2ccc(Cl)cc21 | inactive | inactive | – |
| Cc1c(C(C)C)c(=O)n(-c2ccccc2)n1C | inactive | inactive | – |
| OC(CCN1CCCCC1)(c1ccccc1)c1ccccc1 | inactive | inactive | – |
| CCCC(=O)O[C@]1(C(=O)CO)CC[C@H]2[C@@H]3CCC4=CC(=O)CC[C@]4(C)[C@H]3[C@@H](O)C[C@@]21C | inactive | inactive | – |
| CC(=O)Nc1c(I)cc(I)c(C(=O)O)c1I | inactive | inactive | – |
| O=C1OCCN1/N=C/c1ccc([N+](=O)[O-])o1 | inactive | inactive | – |
